Consider 35 compounds from PubChem BioAssay AID771 (SRMLSC, 2007).

A short description of the experiment: HT29 colon tumor cell growth inhibition, primary screen, imaging, high content imaging, 48 h, CellTiter-Glo (AID 771).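 On condensed nuclei: condensed means Hoechst nuclear area under control median minus 1.5 SD.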 Particulars: HCS imaging cell count, at 10 µM, stronger effect = higher value; for condensed nuclei: measured here: percent cells with condensed nuclei. (In general: Cellular ATP, detected with luciferase, serves as a proxy for viable cell number.)
Where [1] appears, read: measured here: ATP CellTiter-Glo viability inhibition.

The structures appear in SMILES notation. Out of some 3,300 compounds screened, about 55 (2%) were called active.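 How the source made its calls: active means growth inhibition above 90%, meaning viable cell count by imaging cut by more than 90% versus vehicle controls; inactive means growth inhibition below 90%.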 What follows is part of a selection rich in actives, with near analogues and random picks from the rest.

Regarding `CN1CCN(CCC(=O)N2c3ccccc3Sc3ccc(Cl)cc32)CC1`, the growth inhibition was 55.5% (inactive) and the condensed nuclei amounted to 2.4%. Also, the growth inhibition under setting [1] came out at -11.6%.

On to `CCC1CC2(C)NC(=O)c3c(sc4c3CC(C)(C)OC4)N2C1=O` (stereo not given), for which the growth inhibition is -1.91% (inactive) and the condensed nuclei was determined as 0.79%. Under setting [1], the growth inhibition was -5.72%.

With `CN(C1CCS(=O)(=O)C1)S(=O)(=O)c1cccc2nsnc12` (stereo not given), the growth inhibition was -12.3% (inactive) and the condensed nuclei was 8.15%. For the same compound, the growth inhibition under setting [1] was 2.06%.

On to `c1cncc(-c2nnc3sc(-c4ccco4)nn23)c1`, for which the growth inhibition was 28% (inactive) and the condensed nuclei stood at 21.4%. The growth inhibition under setting [1] came out at 26.6%.

For `CCn1cc(C(=O)NCc2ccccn2)c(=O)c2cc(F)c(N3CCN(C)CC3)cc21`, the growth inhibition was 15.6% (inactive) and the condensed nuclei is 2.93%. The growth inhibition under setting [1] is -1.75%.

For the compound `C=CCOC(=O)C1=C(C)NC(SCC(=O)Nc2ccc(C)c(Cl)c2)=C(C#N)C1c1ccco1` (stereo not given), the growth inhibition is 91.3% (active) and the condensed nuclei was found to be 8.14%. Besides, the growth inhibition under setting [1] turned out to be 45.8%.

Consider `CCOC(=O)CSC1=C(C#N)C(c2ccc3c(c2)OCO3)CC(=O)N1` (stereo not given), for which the growth inhibition is 90.1% (active) and the condensed nuclei amounted to 12.2%. Besides, the growth inhibition under setting [1] amounted to 66.1%.

`CCn1nnc(C(=O)O)c1C(=O)O`: the growth inhibition was -4.1% (inactive) and the condensed nuclei came out at 2.3%. Further, the growth inhibition under setting [1] was -5.53%.

For `Oc1ccccc1-c1nc(NCCN2CCOCC2)c2ccccc2n1`, the growth inhibition was 83.2% (inactive) and the condensed nuclei was determined as 16.5%. Besides, under setting [1], the growth inhibition was 73.4%.

For `COc1cccc(C2/C(=C(/O)c3cnn(-c4ccccc4)c3C)C(=O)C(=O)N2CCN(C)C)c1` (stereo not given), the growth inhibition is 51.1% (inactive) and the condensed nuclei came out at 1.69%. The growth inhibition under setting [1] is -8.25%.

Turning to `O=C(NCCCn1ccnc1)c1cccnc1`, the growth inhibition was -11.4% (inactive) and the condensed nuclei amounted to 2.67%. In addition, the growth inhibition under setting [1] is -30.1%.

Regarding `CCOc1ccc(C2/C(=C(/O)c3ccc(F)cc3)C(=O)C(=O)N2CCCN(C)C)cc1` (stereo not given), the growth inhibition was 28.1% (inactive) and the condensed nuclei stood at 5.22%. Further, the growth inhibition under setting [1] was -5.46%.

As for `O=C(NCCN1CCCCC1)/C(=N\O)c1ccccc1`, the growth inhibition was -0.27% (inactive) and the condensed nuclei is 1.08%. Further, the growth inhibition under setting [1] is -18.5%.

For `COC(=O)c1cccc(Nc2cc(C)nc(-c3ccccc3O)n2)c1`, the growth inhibition is 91.6% (active) and the condensed nuclei came to 8.33%. For the same compound, the growth inhibition under setting [1] was 77.4%.

Turning to `CCCc1nnc(SCc2ccc(OCC)cc2)n1N`, the growth inhibition is 34.1% (inactive) and the condensed nuclei turned out to be 1.98%. Further, the growth inhibition under setting [1] stood at 0.5%.

Take `COc1ccc(-n2ncc3c(Nc4cccc(C)c4)ncnc32)cc1`: the growth inhibition was 30.6% (inactive) and the condensed nuclei is 3.63%. Further, the growth inhibition under setting [1] worked out at -2.53%.

Take `CC(C)Cc1[nH]c(=O)c(C#N)c2c1COC(C)(C)C2`: the growth inhibition is -9.54% (inactive) and the condensed nuclei came to 1.96%. Under setting [1], the growth inhibition was 6.82%.

Consider `Cc1c(N=Cc2c(O)n(C3CCCCC3)c(=O)[nH]c2=O)c(=O)n(-c2ccccc2)n1C`, for which the growth inhibition is -40.9% (inactive) and the condensed nuclei was 2.12%. Besides, under setting [1], the growth inhibition turned out to be -6.25%.

Turning to `Cn1c(=O)c2c3c(sc2n2c(SCC(=O)c4ccc(Cl)cc4)nnc12)COC(C)(C)C3`, the growth inhibition is -42.1% (inactive) and the condensed nuclei was determined as 0.75%. The growth inhibition under setting [1] is -20.9%.

In the case of `CCCCOc1ccc(C)cc1CN(CCO)CCO`, the growth inhibition is -4.82% (inactive) and the condensed nuclei was 1.37%. Moreover, under setting [1], the growth inhibition was 1.6%.

For `Clc1ccc(-n2ncc3c(NCc4ccco4)ncnc32)cc1`, the growth inhibition is 92.3% (active) and the condensed nuclei turned out to be 19.6%. The growth inhibition under setting [1] was found to be 76.5%.

As to `CCOC(=O)NC(Nc1sc2c(c1C(=O)OC)CCN(C)C2)(C(F)(F)F)C(F)(F)F`, the growth inhibition is -25.9% (inactive) and the condensed nuclei was found to be 2.15%. Further, the growth inhibition under setting [1] is 15.4%.

`N=c1c2c(-c3ccccc3)c(-c3ccccc3)n(Cc3ccccc3)c2ncn1CCCn1ccnc1`: the growth inhibition is 99.7% (active) and the condensed nuclei amounted to 41.1%. Further, under setting [1], the growth inhibition came to 97.2%.

With `CCCCCCc1cc2cc(-c3nnc(-c4ccccc4O)o3)c(=O)oc2cc1O`, the growth inhibition was 4.58% (inactive) and the condensed nuclei worked out at 3.18%. The growth inhibition under setting [1] worked out at 3.73%.

Take `COC(=O)c1[nH]c2cc(OC)ccc2c1NC(=O)CCN1CCCC(C)(C)C1`: the growth inhibition is 5.81% (inactive) and the condensed nuclei was determined as 1.83%. Also, the growth inhibition under setting [1] is 8.79%.

Regarding `CN(C)S(=O)(=O)Nc1ccc(NS(=O)(=O)N(C)C)c(S(=O)(=O)c2ccccc2)c1`, the growth inhibition is 17.4% (inactive) and the condensed nuclei was 2.1%. Besides, the growth inhibition under setting [1] amounted to -14.5%.

With `CCNC(=O)Nn1c(C)nnc1C`, the growth inhibition was -8.98% (inactive) and the condensed nuclei amounted to 1.64%. Besides, under setting [1], the growth inhibition is -2.65%.

For the compound `CCCc1cc(NCCCCO)n2c(nc3ccccc32)c1C#N`, the growth inhibition is 41.5% (inactive) and the condensed nuclei was determined as 2.71%. Under setting [1], the growth inhibition came to 6.57%.

`c1ccc(-c2nc(NCC3CCCO3)c3ccccc3n2)nc1` (stereo not given): the growth inhibition is 16.9% (inactive) and the condensed nuclei was found to be 2.06%. Also, under setting [1], the growth inhibition came to 30.9%.

For `CCOC(=O)CSc1nc(N(C)C)nc(N(C)C#N)n1`, the growth inhibition is 27.7% (inactive) and the condensed nuclei was 1.4%. Further, under setting [1], the growth inhibition came to -19.8%.

In the case of `CN1CCN(c2ncnc3c2[nH]c2ccc(F)cc23)CC1`, the growth inhibition was 64.5% (inactive) and the condensed nuclei was 2.81%. For the same compound, under setting [1], the growth inhibition is 10%.

`CC1CN(C2CCN(C(=O)COc3ccccc3)CC2)CC(C)O1` (stereo not given): the growth inhibition is -1.5% (inactive) and the condensed nuclei was 2.3%. For the same compound, under setting [1], the growth inhibition came out at -3.33%.

Regarding `CCOc1c(C)cc2[nH]c(CCC(=O)O)nc2c1C`, the growth inhibition was 26.2% (inactive) and the condensed nuclei was determined as 2.92%. Besides, the growth inhibition under setting [1] is 7.89%.

For `Cc1cc(CC(=O)O)c(C)cc1CC(=O)O`, the growth inhibition is -42% (inactive) and the condensed nuclei is 2.43%. Besides, under setting [1], the growth inhibition was found to be -0.43%.

Consider `CCOC(=O)c1[nH]c2ccc(F)cc2c1N=C(C)N(CC)CC`, for which the growth inhibition was -6.13% (inactive) and the condensed nuclei turned out to be 2.07%. The growth inhibition under setting [1] was -22.6%.
